Data reported in ChEMBL document CHEMBL4296182, “CO-ADD screening of NIH NCI Diversity Set V”.
For part of these data: Measured potencies and affinities stand elsewhere.

Assays:
[1] = tested on: Staphylococcus aureus; experiment: Antibacterial activity against Staphylococcus aureus MRSA ATCC 43300 (CO-ADD:GP_020); MIC in CAMBH media using NBS plates, by Resazurin F(560/590); format: functional; details: Concentration 20 uM, ASSAY_TEST Inhibition of Bacterial Growth, detection method Resazurin, Fluorescence (ex560/em590), MEDIA CAMHB, plate type 384well, CORNING #3640, time 18 hr
[2] = tested on: Acinetobacter baumannii; experiment: Antibacterial activity against Acinetobacter baumannii ATCC 19606 (CO-ADD:GN_034); MIC in CAMBH media using NBS plates, by Resazurin F(560/590); format: functional; details: Concentration 20 uM, ASSAY_TEST Inhibition of Bacterial Growth, detection method Resazurin, Fluorescence (ex560/em590), MEDIA CAMHB, plate type 384well, CORNING #3640, time 18 hr
[3] = tested on: Escherichia coli; experiment: Antibacterial activity against Escherichia coli ATCC 25922 (CO-ADD:GN_001); MIC in CAMBH media using NBS plates, by Resazurin F(560/590); format: functional; details: Concentration 20 uM, ASSAY_TEST Inhibition of Bacterial Growth, detection method Resazurin, Fluorescence (ex560/em590), MEDIA CAMHB, plate type 384well, CORNING #3640, time 18 hr
[4] = tested on: Klebsiella pneumoniae; details: Concentration 20 uM; ASSAY_TEST Inhibition of Bacterial Growth; detection method Absorption (OD600); MEDIA CAMHB; plate type 384well; NBS; CORNING #3640; time 18 hr
[5] = tested on: Candida albicans; details: 20 µM
[6] = tested on: Cryptococcus neoformans; details: Concentration 20 uM; ASSAY_TEST Inhibition of Fungal Growth; detection method Resazurin; Absorption (OD600-OD570); plate type 384well; NBS; CORNING #3640

SMILES | Inhibition [1] [%] | Inhibition [2] [%] | Inhibition [3] [%] | Inhibition [4] [%] | Inhibition [5] [%] | Inhibition [6] [%]
c1ccc(-n2ncc3cccnc32)cc1 | 6.65 | -2.45 | 7.04 | 9.31 | -0.36 | -9.65
Cc1ccc(/N=N/c2c(O)c3ccccc3[nH]c2=O)c(S(=O)(=O)N(C)C)c1 | 12.78 | 7.24 | 9.06 | 6.43 | -0.31 | -5.24
CCCNC(=O)c1ccc(S(N)(=O)=O)cc1 | 24.95 | -15.44 | 7.13 | 13.6 | -0.57 | -5.61
C=CCN=C(S)Nc1cccc([N+](=O)[O-])c1 | -6.7 | -8.3 | 0.98 | 6.17 | 0.93 | -2.12
NCc1c(O)ccc2ccccc12 | 7.19 | -7.97 | -11.88 | 11.42 | 3.27 | 15.16
COC(=O)Cc1[nH]c(S)nc1C(=O)OC | -11.54 | 1.23 | -12.23 | 0.59 | 1.43 | 19.86
NC(=O)c1cc2c3ccccc3ccn2c1-c1ccccc1 | 8.37 | -5.02 | 3.37 | 9.25 | 6.45 | -9.75
C1=CC2(C=C1)OC21CCC2(C=CC3(C2)OC3C2CCCCC2)CC1 (stereo not drawn) | -4.93 | 2.41 | 4.97 | -0.69 | 1.23 | -15.19
CN(C)CCCN1c2ccc3ccccc3c2Sc2cccc(Cl)c21 | -10.96 | 0.47 | 9.47 | 8.34 | 0.69 | 12.55
CCCNC(=O)c1ccc(Cl)cc1Cl | 12.41 | -15.87 | 4.4 | 8.05 | 0.63 | -4.71
CCOC(=O)C(=O)C1C(=O)Nc2ccccc21 (stereo not drawn) | 11.5 | 4.6 | -3.33 | 15.66 | 13.9 | -6.08
Cc1ccc(S(=O)(=O)NC(=O)Nc2nccs2)cc1 | 16.17 | -9.13 | 9.78 | 14.17 | 1.46 | -5.56
Nc1ccc(/N=N/c2ccccc2Cl)c(N)n1 | 4.22 | -1.2 | 2.51 | 18.4 | 14.2 | -16.58
CCOc1ccc(NC(=S)NC(=O)c2ccco2)cc1 | 8.6 | 0.34 | 3.81 | 5.03 | 7.98 | -14.9
NC(=O)SCC(=O)Nc1ccccc1C(=O)O | 2.18 | 6.48 | -0.39 | 23.65 | 9.98 | -3.81
O=c1[nH]c(=S)c2ncn(-c3ccccc3)c2[nH]1 | -3.01 | -10.26 | 3.12 | 1.95 | 9.78 | -2.67
O=C(Nc1cccc([N+](=O)[O-])c1)c1ccc2ccccc2c1O | 0.95 | -11.75 | 6.76 | 12.38 | 3.5 | 4.47
O=[N+]([O-])/C=C/c1cc2ccccc2[nH]1 | 0.82 | -9.9 | 9.79 | 7.79 | 46.8 | -1.09
CN(C)c1ccc(/C=C/C(=O)c2cc(Cl)ccc2O)cc1 | 14.9 | -19.64 | 10.48 | 1 | 8.13 | -6.08
O=C(CC1C=Cc2ccccc2N1C(=O)c1ccccc1)c1ccccc1 (stereo not drawn) | 3.75 | 6.29 | 9.32 | 9.71 | 2.1 | -5.82
O=C(O)C(Cc1c[nH]c2ccccc12)N1C(=O)c2ccccc2C1=O (stereo not drawn) | 3.51 | 4.73 | -5.16 | 9.04 | 3.93 | 13.59
CC(=O)/C=C(\C)Nc1ccccc1O | 8.26 | -10.28 | 7.16 | 26.72 | 1.01 | 2.5

SMILES | Inhibition [1] [%] | Inhibition [2] [%] | Inhibition [3] [%] | Inhibition [4] [%] | Inhibition [5] [%] | Inhibition [6] [%]
CC(C)=C(c1ccc(Cl)cc1)c1c(N)ncnc1N | 3.52 | -10.84 | 10.95 | 14.5 | -0.84 | -5.15
C=CCNC(S)=Nc1c(N)n(C)c(=O)n(C)c1=O | 11.89 | 5.83 | -15.58 | 18.14 | 8.36 | 18.71
COC(=O)c1ccccc1NCCO | -8.89 | 2.46 | 10.44 | 7.33 | -0.42 | -9.6
O=C(Nc1csnn1)c1csnn1 | -7.63 | -6.51 | -0.35 | -1.22 | 2.96 | 1.57
COCC(=O)Oc1cc(-c2ccc(C)cc2C)c(OC(=O)COC)c(-c2ccc(C)cc2C)c1 | 8.14 | -8.27 | 6.56 | 4.04 | 7.18 | -1.11
COc1ccc(Nc2cc(Cl)ccc2C(=O)O)cn1 | -1.71 | 14.76 | 0 | 20.74 | 22.9 | -8
Cc1nc([N+](=O)[O-])cn1-c1nc2ccccn2c1[N+](=O)[O-] | 12.97 | -5.05 | 12.78 | 11.88 | 4.75 | -6.88
CC(=O)N1C(=O)C2(NCC(C)N2)c2ccccc21 (stereo not drawn) | 7.15 | -16.52 | 6.45 | 10.18 | 2.13 | -1.95
Cc1nnsc1C(=O)NCc1c(F)cccc1Cl | -1.87 | -1.01 | -7.07 | 6.44 | -0.57 | -9.18
c1ccc(Nc2cccc3c(Nc4ccccc4)cccc23)cc1 | -4.86 | -14.93 | 9.5 | 12.7 | -0.47 | -1.96
C(=C\c1ccccn1)/c1ccccn1 | -7.74 | -5.17 | -19.26 | 9.47 | 4.3 | 26.47
CCOC(=O)CCC1(C(=O)OC)C(=O)CCCCC/C=C/1C(=O)OC (stereo not drawn) | 9.69 | 9.62 | -17.88 | 8.19 | 7.46 | 18.91
CC(=C/c1ccccc1)/C=C1/NC(=S)NC1=O | 2.65 | 4.35 | -0.7 | 10.87 | 2.17 | -5.48
Cc1ccccc1N=C(S)Nc1ccccn1 | -11.3 | 17.16 | -8.87 | 16.17 | 15.5 | 4.14
O=C(c1cccnc1)c1cc(-c2ccccn2)c(=O)n2ccccc12 | 15.83 | 5.57 | 12.26 | 7.21 | 0.65 | -7.13
Cc1cc2nc3ccc(N(C)C)cc3[s+]c2cc1N.[Cl-] [TOLONIUM CHLORIDE] | -5.05 | -12.21 | 2.47 | 19.75 | 1.87 | -7.34
c1ccc(-c2ccc3c(c2)NC(C2Nc4cc(-c5ccccc5)ccc4O2)O3)cc1 (stereo not drawn) | 3.85 | 1.02 | 2.77 | 24.34 | -1.54 | -14.91
CCOc1ccc(/C=C2\NC(=S)NC2=O)cc1 | 4.57 | -5.71 | -3.24 | 22.87 | 0.92 | -6.77
O=c1[nH]cc(Cl)cc1Cl | 16.39 | -19.78 | 16.35 | 10.84 | -0.92 | 0.46
CN(C(=O)c1ccncc1)c1ccccc1 | 38.14 | 13.73 | 16.42 | 7.45 | 4.18 | 6.4
c1ccc(-c2ccc3c(c2)NCCN3)cc1 | 0.03 | -10.39 | 5.22 | 8.37 | -1.02 | 1.51
